Mtb MenB inh = Mtb MenB enzyme inhibition; MenB enzyme assay, absorbance read-out; inhibition, % (concentration not given with the values); 100,000 tested, 0.43% active; AID 540299; in the data active = inhibition above about 21%, passing the limit was not always enough
Mtb MbtI inh = MbtI salicylate synthase inhibition; 100,000 tested, 0.89% active; inhibition, % (test concentration not listed); P9WFX0; purified MbtI enzyme, fluorescence intensity read-out; in the data active = inhibition mostly above about 56%, no sharp cut-off; inactive = mostly below about 77%
Target sequence (P9WFX0 whole entry, looked up): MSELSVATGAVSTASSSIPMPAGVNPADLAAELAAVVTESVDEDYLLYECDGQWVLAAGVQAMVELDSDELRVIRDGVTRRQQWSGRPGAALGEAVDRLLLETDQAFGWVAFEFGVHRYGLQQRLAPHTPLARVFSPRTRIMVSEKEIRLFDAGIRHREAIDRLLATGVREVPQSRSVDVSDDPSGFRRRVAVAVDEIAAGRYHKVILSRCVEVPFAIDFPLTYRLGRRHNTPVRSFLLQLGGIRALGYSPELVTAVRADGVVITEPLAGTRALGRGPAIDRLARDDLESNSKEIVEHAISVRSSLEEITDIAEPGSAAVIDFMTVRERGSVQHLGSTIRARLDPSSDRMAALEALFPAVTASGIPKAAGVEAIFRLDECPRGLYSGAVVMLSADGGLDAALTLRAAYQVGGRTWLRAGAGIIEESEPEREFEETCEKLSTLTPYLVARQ
AID504770 = growth inhibitors of E. coli YBA685 in a screen for V. cholerae RctB (chromosome II replication) inhibitors | E. coli YBA685 rctB-dependent plasmid, OD600 growth, 3 h; stronger effect = lower value | z-score (no concentration beside the values) | 130,000 tested, 0.27% active | AID 504770; in the data active = z-score below about -2, passing the limit was not always enough
PV pol inh = poliovirus RNA polymerase inhibition; P03300; poliovirus polymerase elongation, fluorescence polarization; stronger effect = lower value; % elongation, % (compound at 16.7 µg/mL); 150,000 tested, 0.66% active; AID 588519; in the data active = % elongation below about 90%
Numbers without * were called inactive; nt = no result shown. This is a sample that favours compounds with a hit; in the whole collection about 1.4% have one here.

SMILES	Mtb MenB inh	Mtb MbtI inh	AID504770	PV pol inh
CCOC(=O)c1cccc(NC(=O)C(C)(C)CC)c1	0.5	nt	-0.15	105.0
N#CC1=C2SCN(C3CCCCC3)CN2C(=O)CC1c1ccccc1 (stereo not drawn)	-12.8	72.8*	0.5	101.0
CSc1nc(NC2CCCCC2)c(C#N)c(-c2ccccc2)n1	0.3	-1.1	-0.4	99.0
N#Cc1cccc(NC(=O)COC(=O)CCC2CCCC2)c1	nt	-3.0	0.25	102.0
Cc1cc(C)nc(SCC(=O)OCC(=O)c2ccc3[nH]c(=O)[nH]c3c2)n1	1.7	0.0	-0.6	101.0
COCCn1c(C)cc(O)c(C(c2ccccc2)N2CCN(CCO)CC2)c1=O (stereo not drawn)	nt	nt	nt	109.0
CC(=O)Nc1nonc1N=Cc1ccc(F)cc1	-2.9	nt	0.45	95.0
CC1CC(C)CN(CCN)C1 (stereo not drawn)	52.4*	-5.6	-0.25	101.0
O=C1C=CC(=O)N1c1ccccc1C(F)(F)F	nt	98.5*	-2.5*	101.0
Cc1cccc(N(Cc2cc3ccccc3[nH]c2=O)S(C)(=O)=O)c1	-19.2	-0.7	0.75	103.0
Cc1cc(C)nc(SCC(=O)OCN2C(=O)c3ccccc3C2=O)n1	-16.3	-10.5	-0.65	103.0
CN(CC(=O)O)Cc1cccnc1	26.2*	-4.5	-0.3	99.0
N#C/C(C(N)=O)=C(/S)Nc1ccccc1	-16.2	30.0	-3.8*	101.0
COc1cccc(CN(C(=O)/C=C/c2ccccc2)C2CCS(=O)(=O)C2)c1 (stereo not drawn)	-10.4	9.0	0.05	101.0
CCN1CCN(C(c2cccnc2)c2ccc3cccnc3c2O)CC1 (stereo not drawn)	-44.8	88.6*	1.25	87.0*
COc1ccc(CNC(=O)CSC(C)(C)C)cc1OC	-12.6	-9.8	-4.55*	100.0
O=c1oc(-c2cc3ccccc3s2)ns1	-19.5	nt	-0.25	85.0*
CCOc1ccc(OCCCCN(C)C)cc1	-29.5	1.4	0.2	101.0
CCC(C)NC(=O)CCC(=O)NNc1nc2ccccc2c2nc(C)nn12 (stereo not drawn)	nt	nt	nt	36.0*
COc1ccc(-n2c(-c3ccco3)nc3ccccc3c2=O)cc1	-2.1	-1.3	0	100.0
COc1ccc(-c2noc(=O)n2CCCC#N)cc1OC	31.1*	0.1	1.3	103.0
COc1ccccc1NC(=O)CSC(=O)c1ccccc1	nt	87.4*	0.1	101.0
COc1ccc(-c2cn3c(n2)sc2cc(C(=O)NCCCN4CCCCCC4)ccc23)cc1	nt	nt	nt	100.0
Cc1ccc(C(=O)Nc2nncs2)cc1	26.2*	16.2	-0.55	101.0
Cc1ccc2c(c1Br)C(=C(C#N)C#N)C(=O)N2	-53.1	-123.7	-0.3	84.0*
SMILES	Mtb MenB inh	Mtb MbtI inh	AID504770	PV pol inh
COc1ccc(-c2cc(C(=O)Nc3cc(C)ccc3O)no2)cc1OC	nt	nt	nt	107.0
CSc1sc(C(=O)N(C)C)cc1S(=O)(=O)C(C)C	nt	nt	0.4	nt
N#Cc1nc2[nH]c(-c3ccccc3)cc(=O)n2c1C#N	-3.9	104.9	0.1	90.0*
COc1cc(Cc2cnc(N)nc2N)cc(OC)c1OC	-12.1	-5.2	-3.1*	100.0
Cc1nn(-c2ccccc2)c(N)c1N=Nc1ccc(S(=O)(=O)N2CCOCC2)cc1	-110.0	7.8	0.15	102.0
CN(C)CCOC(=O)c1ccc2[nH]c3c(c2c1)CSCC3	4.8	50.2	1.25	99.0
CCNC(=S)Nc1sc2c(c1C#N)CCC(C)C2 (stereo not drawn)	-13.0	-9.3	-0.7	108.0
c1ccn2c(c1)nc1c2nc2ccccn21	-18.1	77.4	-0.55	101.0
COc1cccc(COCC(O)CN2CCC(C(N)=O)CC2)c1 (stereo not drawn)	-8.7	99.1*	-0.6	101.0
O=C1NC(=S)N(c2ccccc2)C(=O)/C1=C/C=C/c1ccco1	-43.1	0.6	-1.25	109.0
CCOC(=O)c1c(NC(=O)c2cc(-c3ccccc3OC)on2)sc(C)c1C	nt	nt	nt	73.0*
O=c1c2c3c(sc2nnn1Cc1ccccc1)CCCC3	1.1	-1.8	-1	100.0
C=Cc1ccc(C=C)cc1	22.9	72.1*	-0.65	64.0*
O=C1c2ccccc2C(=O)C2(O)OCCOC12O (stereo not drawn)	-4.4	115.2	-0.5	90.0*
CC(C)CNCCCN1CCOCC1	36.3*	-0.3	0.55	101.0
Cc1cc(=O)oc2cc(OCC(=O)O)ccc12	-16.9	106.8	0.3	105.0
COc1ccc(NC(=O)CSc2nc3ccccc3nc2N2CCC(C)CC2)cc1	nt	nt	nt	108.0
Cc1ccc2c(CC(=O)NCc3ccccc3)coc2c1C	nt	nt	nt	1.0*
O=C(Nc1ccccn1)C1c2ccccc2Oc2ccccc21	-22.8	-4.8	-1.35	99.0
COc1ccc(NC(=O)c2ccco2)cc1NC(=O)c1ccc(C)c(C)c1	nt	nt	nt	104.0
Nc1nc(N)c2[nH]c(C3CCCCC3)nc2n1	-6.2	79.2	-1	79.0*
COC(=O)Cc1[nH]n(-c2nc3ccccc3s2)c(=O)c1C(C)=O	-11.3	nt	0.25	107.0
COc1cc(C(=O)n2nc(C)c(Sc3ccc(Cl)cc3)c2C)cc(OC)c1OC	nt	nt	nt	103.0
CN(C)CCCNc1nn2c(=O)c3ccccc3nc2c2ccccc12	-4.1	-103.2	-0.05	82.0*
O=C(CN1CCCc2ccccc21)NN1C(=O)NC2(CCCCC2)C1=O	-31.3	-13.2	-0.75	101.0
SMILES	Mtb MenB inh	Mtb MbtI inh	AID504770	PV pol inh
S=c1sscc1-c1ccccc1	-76.7	nt	0.45	53.0*
Cc1ccccc1NC(=O)N1CCCC(c2nc(-c3ccc(F)cc3)no2)C1 (stereo not drawn)	29.2*	1.7	1.25	103.0
Cc1cccc2nc(CSC(=S)NCc3cccnc3)cn12	nt	nt	-3.7*	nt
CCCn1c2ccc(F)cc2c2nc3n(c(=O)c21)CCS3	15.9	89.8	-0.25	101.0
CN1CCN(c2ccc(Nc3ccnc4cc(Cl)ccc34)cc2Cl)CC1	-0.1	nt	-0.25	89.0*
O=C(Cn1cnc2ccccc2c1=O)N1CCCCCC1	32.7*	4.7	1.35	100.0
Cc1ccc2c(c1)n([O-])c1c([n+]2=O)CCCC1	-10.1	19.0	-0.75	103.0
COc1cc(OC)c(NC(=O)c2ccc3c(c2)N(Cc2ccc(C)cc2)CCS3)cc1Cl	nt	nt	nt	106.0
CSc1ccc(CCNC(=O)Nc2cn(C)c(=O)c3ccccc23)cc1	-28.5	-6.2	2.15	45.0*
O=C1/C(=C/c2cc3ccccc3o2)CC/C1=C\c1cc2ccccc2o1	-20.4	2.8	-0.15	108.0
CCCCC1CCC(CCCC(C)CCC(=O)O)CC1 (stereo not drawn)	nt	nt	nt	89.0*
O=C1CC(Nc2ccccc2)C(=O)N1c1ccccc1Cl (stereo not drawn)	-8.1	nt	-0.5	107.0
O=C(O)c1cnc2ccccn2c1=O	27.3*	89.5	0.85	102.0
S=c1nc(CNc2ccccc2)[nH][nH]1	-42.5	95.3*	-0.8	102.0
CCCc1cc(=O)oc2cc(OCC=C(C)C)ccc12	nt	nt	-0.5	100.0
